High-throughput results deposited in PubChem BioAssay by The Scripps Research Institute Molecular Screening Center.
HTR5A inv ctr: inverse agonist of human HTR5A in OPRM1-OPRD1 counter-screen | P47898 | HTR5A cell line, luminescence, inverse agonism | inhibition, % at 9.3 µM | actives 0.083% (n = 340,000); in the data active = inhibition mostly above about 23%, no sharp cut-off; inactive = mostly below about 18%;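 note: 0% = cells with DMSO and 100% = no-cell wells with DMSO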
Target sequence (P47898 whole entry, looked up): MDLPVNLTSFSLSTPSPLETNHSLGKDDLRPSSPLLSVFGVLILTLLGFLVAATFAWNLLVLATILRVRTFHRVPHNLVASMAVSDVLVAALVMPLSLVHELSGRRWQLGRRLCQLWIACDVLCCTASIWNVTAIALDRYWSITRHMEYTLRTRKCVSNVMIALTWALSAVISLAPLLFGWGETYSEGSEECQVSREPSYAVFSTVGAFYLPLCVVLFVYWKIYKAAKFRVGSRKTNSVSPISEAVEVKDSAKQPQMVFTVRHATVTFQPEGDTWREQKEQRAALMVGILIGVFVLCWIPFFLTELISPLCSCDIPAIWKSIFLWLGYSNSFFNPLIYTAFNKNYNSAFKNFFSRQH
OPRM1-OPRD1 ag: agonists of human mu-delta opioid receptor heterodimerization; actives 0.3% (n = 340,000); P35372+P41143; activation, % at 9.3 µM; cells, OPRM1-OPRD1 heterodimerization, luminescence; in the data active = activation above about 18%;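 note: 0% = vehicle-treated cells and 100% = reference agonist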
bovine MsrA act: activators of bovine methionine sulfoxide reductase A; purified bovine MsrA, absorbance read-out; activation, % at 10.6 µM; actives 0.3% (n = 360,000); AID 602163; in the data active = activation above about 7.5%;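 note: 0% = vehicle and 100% = reference activator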
HTR5A ag: counter-screen for OPRM1-OPRD1 agonists: human HTR5A agonism. P47898. HTR5A agonist assay, luminescence, cell-based. activation, % at 9.3 µM. actives 0.61% (n = 340,000). AID 504692; in the data active = activation mostly above about 9.5%, no sharp cut-off; inactive = mostly below about 7.6%;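 note: 0% = cells with vehicle only and 100% = reference agonist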
MsrA inhibitor: inhibits bovine methionine sulfoxide reductase A. purified bovine MsrA, absorbance read-out. inhibition, % at 15.5 µM. actives 0.75% (n = 360,000). AID 651718; in the data active = inhibition above about 4.5%;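 note: 0% = vehicle wells with enzyme and 100% = reference inhibitor wells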
OPRM1-OPRD1 inv: inverse agonists of human mu-delta opioid receptor heterodimerization. P35372+P41143. cell-based MOR-DOR heterodimer luminescence, inverse agonism. inhibition, % at 9.3 µM. actives 0.21% (n = 340,000). AID 504357; in the data active = inhibition above about 22%, passing the limit was not always enough;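 note: 0% = cells with DMSO and 100% = wells without cells with DMSO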
MsrA act confirm: bovine methionine sulfoxide reductase A activation confirmed; shares compounds with bovine MsrA act; purified bovine MsrA, absorbance read-out; activation, % at 10.6 µM; actives 12% (n = 1,000); AID 602270; in the data active = activation above about 4%;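 note: enzyme coupled to thioredoxin and thioredoxin reductase with NADPH; 0% = vehicle wells and 100% = reference activator wells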
The depositor's hits bear a star; . = no result given. Most compounds without a hit are left out; they make up all but 1.9% or so of the library.

SMILES | HTR5A inv ctr | OPRM1-OPRD1 ag | bovine MsrA act | HTR5A ag | MsrA inhibitor | OPRM1-OPRD1 inv | MsrA act confirm
COc1ccc(NC(=O)CC2C(=O)N(c3ccc(Cl)cc3)C(=S)N2NC(=O)c2cccc(F)c2)cc1 (stereo not given) | -6 | 0 | 0 | 0 | 0 | -1 | .
COC(=O)Cc1c([C@H](C)[C@@H](OC)c2ccccc2Br)nnn1Cc1ccccc1 | . | . | . | . | 0 | . | .
S=c1[nH]cnc2sc(-c3ccccc3)cc12 | 13 | 1 | 8.2* | -5 | 2 | -3 | 0
Cc1cccc(N=C2CSC(=O)N2)c1 | -4 | -3 | -4 | 2 | 0 | 16 | .
COc1ccc(N=C2Sc3ccccc3[C@@H]3C[C@H]4[C@H](CON4C)CN23)c(OC)c1 | . | . | . | . | 0 | . | .
NC(=S)N=Nc1c(O)n(Cc2ccccc2)c2ccccc12 | 2 | -4 | -3 | 0 | 1 | 22 | .
O=C(Nc1sc2c(c1C(=O)NCCO)CCCC2)c1ccco1 | -17 | -1 | -4 | 6 | 0 | 6 | .
CCc1cc2c(COC(=O)c3cc(S(=O)(=O)N4CCOCC4)ccc3F)cc(=O)oc2cc1O | 0 | -3 | -4 | 0 | -1 | 12 | .
CC(=O)Nc1nc(-c2ccc(Cl)cc2)nc(C)c1C(C)=O | 3 | -2 | 8.9* | -1 | 0 | 8 | 2
Cc1ccc(C(N)=O)cc1S(=O)(=O)Nc1cccc(C)c1C | -30 | -1 | 16* | 2 | -1 | 4 | -4
CCOC(=O)N[C@H](C(=O)N1CCC[C@H]1C(=O)NCc1ccccc1)C(C)C | . | . | . | . | 0 | . | .
Cc1nc2ccccc2c(=O)n1/N=C/c1ccccc1 | -8 | 1 | -1 | 4 | -1 | -3 | .
CCN(CC)C(=O)c1sc2nc(Cc3ccccc3)[nH]c(=O)c2c1C | -6 | -4 | -10 | -1 | 1 | 19 | .
CN(C)C(=O)c1cccc(-c2cc(NC=O)c3ncc(-c4ccc(F)c(Cl)c4)n3c2)c1 | . | . | 9.3* | . | 1 | . | 1
O=C(Nc1nnc(-c2ccco2)o1)c1ccc(S(=O)(=O)N2CCCC2)cc1 | 7 | -1 | 16* | 2 | 2 | 6 | -2
O=C1C(Cl)=C(NCc2ccco2)C(=O)c2ccccc21 | -16 | 5 | 14* | 4 | 1 | -23 | 11*
Cc1ccc(NC(=O)COC(=O)COc2ccc(Cl)cc2)c([N+](=O)[O-])c1 | -12 | 1 | 16* | 3 | 0 | -7 | -1
Cc1cccc(N/C=C/C(=O)c2ccc(Cl)cc2)c1 | 1 | 1 | -1 | 0 | 2 | -3 | .
N#Cc1ccc(CSCC(=O)NN=C2CCCC2)cc1 | -10 | -4 | -2 | 2 | -1 | 18 | .
COc1cc(CNc2ncnc3c2ncn3[C@H]2CN(Cc3cccc(C(F)(F)F)c3)C[C@@H](CO)O2)cc(OC)c1OC | . | . | 2 | . | -1 | . | .
COCCNC(=S)N/N=C/c1ccc2c(c1)OCCO2 | 21 | -4 | -2 | -5 | 4 | 18 | .
CCOCCC(=O)Nc1ccc2c(c1)c(=O)n(C)n2-c1ccccc1F | . | . | 10* | . | 0 | . | 0
COC(=O)C1=C(C)N(Cc2cccc(C(F)(F)F)c2)C(=NCc2ccccc2C(F)(F)F)NC1c1cccc(F)c1 (stereo not given) | . | . | . | . | -1 | . | .
O=C(c1ccco1)N1CCN(CCCCOc2ccc(F)cc2)CC1 | -8 | 0 | 9.4* | 7 | -1 | -2 | -2
Cc1cc(O)cc(=O)n1-c1cc(C(F)(F)F)cc(C(F)(F)F)c1 | . | . | . | . | 0 | . | .
CCOC(=O)c1cccc(NC(=O)c2cnc3ccccc3n2)c1 | -34 | 0 | 13* | -1 | -1 | -1 | -1
Cc1cc(C)nc(N/N=C/c2cccc([N+](=O)[O-])c2)n1 | . | . | 10* | . | 1 | . | -2
Cc1nnc(SCCC#N)n(CCC#N)c1=O | -2 | -2 | 9.2* | -3 | 0 | 14 | -2
Cc1ccc(S(=O)(=O)NC2=NCCCCC2)cc1 | 2 | 0 | 13* | -1 | 0 | 3 | -2
O=c1c2cc([N+](=O)[O-])ccc2sn1-c1ccccc1 | . | . | 9.8* | . | 3 | . | 7.5*
